Assay outcomes: PubChem, several laboratories
HIF act: HIF pathway transcriptional activation. U2OS HRE-luciferase reporter, luminescence; normalized: DMSO 0%, desferrioxamine 100%. activation, % at 7.5 µM (by protocol). 300,000 tested, 0.32% active. AID 1910;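 active = mean activation of at least 10% of the iron chelator positive control signal, with at least half of replicates also reaching 10%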
697 NFkB inh: lowers PMA/ionomycin-induced NF-kB signal in 697 B cells; 697 B-cell NF-kB luciferase reporter, 16 h; inhibition, % at 4 µM; 330,000 tested, 0.33% active; AID 435022; in the data active = inhibition above about 35%
CFTR F508del cor: correctors of CFTR F508del function in bronchial epithelial cells; activity (quench increase), % at 7.58 µM; 350,000 tested, 0.36% active; AID 720511; CFBE cells, YFP halide quenching; stimulated with forskolin plus potentiator P3; % fluorescence drop versus neutral controls;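 active = mean added fluorescence quench of at least 8% versus neutral control, with both replicates also reaching 8%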;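 also: cells transiently co-express mutant CFTR-F508del with the halide-sensitive YFP; corrector assay measuring rescue of mutant channel to the surface after 24 h compound exposure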
Jurkat NFkB inh: lowers PMA/ionomycin-induced NF-kB signal in Jurkat cells; 330,000 tested, 0.53% active; AID 435003; PMA/ionomycin-induced NF-kB luciferase reporter, luminescence; inhibition, % at 4 µM; in the data active = inhibition above about 50%
Active calls of the source: *; ? = inconclusive; nt = no result given; ! = not active in a repeat. The list is not random: actives were taken first. Their share in the collection is about 0.93%.

SMILES | HIF act | 697 NFkB inh | CFTR F508del cor | Jurkat NFkB inh
COc1ccc2c3c(n(C)c2c1)[C@@H](CO)N(C(=O)C1CC1)CC31CN(C)C1 | nt | nt | -0.6 | nt
COc1cccc(S(=O)(=O)N[C@@H]2C=C[C@@H](CC(=O)NCc3ccc(F)cc3)O[C@@H]2CO)c1 | nt | nt | 0.8 | nt
COCCCN=C1NN=C(c2cc(C)n(Cc3ccccc3Cl)c2C)CS1 | 2.7 | 7.4 | 9.1* | -8.0
CC=Cc1ccc2n(c1=O)C[C@H]1[C@H](CO)[C@@H](C(=O)N(C)C)[C@@H]2N1CC1CCCC1 (mixture of isomers) | nt | nt | 5.3 | nt
COc1cc(-c2cc(=O)c3c(O)cc(O)cc3o2)cc(OC)c1OC | nt | nt | -4.6 | nt
COC(=O)c1cn(C)c2ccc(S(=O)(=O)N3CCCCC3)cc2c1=O | 89.9* | nt | nt | nt
NC(=O)c1c(NC(=O)c2ccccc2C(=O)O)sc2c1CCCC2 | -0.8 | 0.3 | -0.9 | 18.2
CN1CCN(c2ccc(-c3ccc4ccccc4n3)cc2)CC1 | -6.3 | nt | -4.6 | nt
CCCNC(=O)N1CC2(CN(C(=O)c3cccnc3)C2)c2c([nH]c3cc(OC)ccc23)[C@@H]1CO | nt | nt | 1.9 | nt
COCC(=O)Nc1ccc2c(c1)C(=O)N(C)C[C@@H](OC)[C@H](C)CN(C(C)=O)[C@H](C)CO2 | nt | nt | -0.1 | nt
NC(=O)N=Nc1c2[nH]c3ccccc3nc-2c2ccccc12 | 6.8 | 10.7 | 22.0* | -33.2
Oc1ccc(-c2cn3ccccc3n2)cc1O | 45.0* | -57.2 | -0.3 | -70.7
COc1ccc(-c2ccc3c(c2)[C@H]2[C@H](CCN2S(=O)(=O)c2ccc(OC)cc2)[C@@H](CO)N3)cc1 | nt | nt | 20.2* | nt
CCN1CCN(CCCOc2ccc(-c3ccccc3)cc2)CC1 | 59.6* | -69.5 | nt | -54.7
CCN(CC)CCn1c2c(c(SCC(=O)Nc3ccc(F)c(F)c3)nc1=O)CCC2 | 1.3 | -6.2 | 9.2* | 6.3
O=C1CCCC/C1=C/Nc1cccc(C(F)(F)F)c1 | -0.4 | 1.9 | 1.1 | -18.8
COc1cc(Nc2c3c(nc4ccccc24)CCC3)cc(OC)c1OC | 0.8 | -37.5 | 8.6* | 43.3
COc1ccc(CC(=O)Nc2nccs2)cc1S(=O)(=O)N1CCOCC1 | nt | 4.1 | 17.0* | -6.8
NC1(C(=O)O)CC1 | -0.5 | -10.6 | 17.1* | 11.2
CN(C)C(=O)C[C@@H]1CC[C@@H]2[C@H](COc3ccc(NC(=O)c4ccc(F)c(F)c4)cc3C(=O)N2C)O1 | nt | nt | 0.8 | nt
COc1ccc(C#Cc2ccc3c(c2)[C@]2(C(=O)N3)[C@H](c3ccc(OCCO)cc3)N3[C@H](c4ccccc4)[C@H](c4ccccc4)OC(=O)[C@H]3[C@@H]2C(=O)N2CCCCCCC2)cc1 | nt | nt | -3.7 | nt
COc1cc(N/N=C/c2ccccc2O)ncn1 | 10.1* | -95.7 | nt | -53.3
O=C1c2cccc(NCCCNCCO)c2C(=O)c2cccc(NCCCNCCO)c21 | nt | nt | 12.8* | nt
O=C(N/N=C/c1ccc(Cl)cc1Cl)c1n[nH]c2c1CCCC2 | 2.4 | -127.1 | nt | 15.8
C[C@H]1CCCCO[C@@H](CN(C)Cc2ccccc2)[C@@H](C)CN([C@@H](C)CO)C(=O)c2cc(NC(=O)Nc3cccc4ccccc34)ccc2O1 | nt | nt | 2.9 | nt
SMILES | HIF act | 697 NFkB inh | CFTR F508del cor | Jurkat NFkB inh
CCc1cc(C(=O)N/N=C/c2ccc(O)cc2O)c2ccccc2n1 | 28.8* | -49.7 | ? | 14.5
COCCNc1nc(Nc2ccc(C)cc2C)c2sccc2n1 | nt | nt | 10.1* | nt
Cc1ccc(-c2ccc3c(c2)O[C@H](CN(C)C(=O)Nc2ccc(C(F)(F)F)cc2)[C@H](C)CN([C@@H](C)CO)S3(=O)=O)cc1 | nt | nt | 8.6* | nt
CCCn1cc(NC(=O)c2cc(-c3ccccc3)on2)cn1 | 10.5* | -29.7 | nt | -41.4
O=C(c1ccccc1F)N1CC[C@@H]2[C@H](CO)Nc3ccc(Br)cc3[C@@H]21 | nt | nt | 11.7* | nt
O=C(C[C@@H]1CC[C@H]2[C@@H](COC[C@H](O)CN2Cc2cc(F)cc(F)c2)O1)NC1CCC1 | nt | nt | -0.1 | nt
CC(=O)Nc1sc2c(c1-c1nc3ccccc3s1)CN(C(C)C)CC2 | nt | -5.0 | 23.5* | 35.2
Cn1c(CC(=O)NCCO)c(Sc2ccccc2)c2ccccc21 | 0.3 | -3.1 | nt | -1.0
COc1ccc(CCNC(=O)c2cc3cccc(OC)c3oc2=O)cc1OC | -0.6 | -3.9 | nt | 7.5
CCCNC(=O)N1[C@H](CO)[C@@H](c2ccc(C3=CCCC3)cc2)[C@@H]1CN(C)C(C)=O | nt | nt | 8.1* | nt
O=C(CCl)Nc1ccc(S(=O)(=O)NC2=NCCCCC2)cc1 | nt | 24.3 | 3.3 | 15.0
O=C(N/N=C\c1c(O)ccc2ccccc12)c1ccc(Cn2cccn2)o1 | 37.7* | 8.7 | nt | 40.4
O=C(CNC(=O)C(c1ccccc1)c1ccccc1)N/N=C/c1ccc(O)cc1O | 11.3* | -3.6 | 6.5 | 12.5
Cc1ccc(S(=O)(=O)N(Cc2cc3ccccc3[nH]c2=O)c2cccc(C)c2)cc1 | 0.2 | -24.1 | 14.4* | 33.6
COc1ccc2c3c([nH]c2c1)[C@H](CO)N(C(=O)Nc1ccc(F)cc1)CC31CCN(S(=O)(=O)c2ccccc2)CC1 | nt | nt | 8.8* | nt
COc1ccc(C(C#N)CC(=O)c2ccc3c(c2)OCO3)cc1OC (stereo not drawn) | nt | nt | 14.1* | nt
CC(C)CN(CCCNC(=O)CN1C(=O)CSc2ccc(S(=O)(=O)N3CCOCC3)cc21)CC(C)C | 1.4 | 15.5 | 10.3* | 1.3
COc1ccc(O)c(/C=N/NC(=O)c2ccc(OCc3cccc(Br)c3)cc2)c1 | 15.7* | -18.0 | nt | 26.0
COCCNC(=O)C[C@H]1CC[C@@H]2[C@H](COC[C@H](O)CN2C(=O)Nc2ccccc2OC)O1 | nt | nt | -2.3 | nt
CCCOC(=O)NC1C(NC(=O)OCCC)N(C)C(=O)N1C (stereo not drawn) | 153.0* | -10.7 | nt | 8.0
CN(C)C(=O)CSc1nc2ccccc2n1Cc1ccccc1 | 366.5* | -17.7 | nt | 5.5
CO[C@@H]1CN(C)C(=O)c2ccc(NC(=O)C3CCOCC3)cc2OC[C@@H](C)N(C(=O)c2ccccc2)C[C@H]1C | nt | nt | 3.1 | nt
O=C(NCc1nnnn1-c1ccc(Cl)cc1)C(=O)c1c[nH]c2ccccc12 | nt | nt | 11.0* | nt
CC(C)C[C@H]1CN([C@@H](Cc2ccc(O)cc2)CN2CCC[C@H]2CN2C(=O)C(=O)NC[C@@H]2Cc2ccccc2)C(=O)C(=O)N1CC1CCCCC1 | nt | nt | 8.4* | nt
CN1[C@@H]2c3ccc(-c4ccc(F)cc4)c(=O)n3C[C@@H]2[C@@H](CO)[C@@H]1C(=O)NCC1CC1 | nt | nt | -0.8 | nt
SMILES | HIF act | 697 NFkB inh | CFTR F508del cor | Jurkat NFkB inh
O=C(C1CCC1)N1CCCCN2[C@H](CO)[C@@H](c3ccc(C#CC4CCCC4)cc3)[C@H]2C1 | nt | nt | 4.3 | nt
Oc1c(CN2CCN(c3ccccc3)CC2)cc(Br)c2cccnc12 | 38.5* | nt | 3.9 | nt
CCOC(=O)C1CCCN(c2nc3ccccc3nc2NS(=O)(=O)c2ccc(C)cc2)C1 (stereo not drawn) | nt | 11.4 | 21.3* | -7.2
Cc1ccc(S(=O)(=O)Nc2ccc3c(c2)C(=O)N([C@@H](C)CO)C[C@@H](C)[C@H](CN(C)C(=O)c2ccccc2)OCCCC[C@H](C)O3)cc1 | nt | nt | -1.5 | nt
CC(C)[C@H](NC(=O)c1ccco1)C(=O)OCc1cc(=O)n2c(n1)sc1ccccc12 | 20.2* | 13.2 | 3.6 | 7.6
COc1cccc2cc(C(=O)NCCN3CCOCC3)c(=O)oc12 | -2.0 | 18.8 | 9.6* | 7.7
Cc1cc(C)n(-c2cc(C(C)(C)C)nc3c(-c4ccc(Cl)cc4)cnn23)n1 | 1.2 | -53.7 | nt | -61.8
Nc1ccn([C@H]2C[C@H](O)[C@@H](CO)O2)c(=O)n1 | 0.0 | 20.6 | 8.0*! | 8.1
